Records with an inconclusive call do not appear. A number with no mark means an inactive call. The source made the active and inactive calls. The call rests on the fitted dose curve; in most records, active means well fitted inhibition curve with a large enough effect; inconclusive means small, poorly fitted or top-dose-only effect; inactive means flat fitted curve, though single readings scatter.

A short description of assay [1]: qHTS profiling for inhibitors of Plasmodium falciparum proliferation (AID 504749). Further: nearly all actives have a fitted effect of over 60% in size.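 On activity, negative = inhibition: 0% = DMSO vehicle and full inhibition = artemisinin control.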 The note with it: P. falciparum in erythrocytes, SYBR Green DNA, 72 h. An outline of the steps: (§1)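 SYBR Green fluorescence of parasite DNA, read after lysis and overnight dark incubation, measured growth over 72 h in erythrocyte culture at 0.3% parasitemia and 2.5% hematocrit. Data normalised to DMSO and 0.29 uM artemisinin, with plate-drift correction.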
(In general: In qHTS, concentration-response curves come from the screen itself.)

For a further assay, the system named is 3D7. Described as above. The following applies: P. falciparum in erythrocytes, SYBR Green DNA, 72 h; series mostly up to 28.7 µM. An outline of the steps: as §1
The test system of another assay is AS120. Described as above. The following applies: P. falciparum in erythrocytes, SYBR Green DNA, 72 h; series mostly up to 28.7 µM. An outline of the steps: as §1
The test system of another assay is ATS95. The description is as above. The note with it: P. falciparum in erythrocytes, SYBR Green DNA, 72 h; series mostly up to 28.7 µM. An outline of the steps: as §1
The test system of another assay is CP191. The description is as above. The following applies: P. falciparum in erythrocytes, SYBR Green DNA, 72 h; series mostly up to 28.7 µM. The method in brief:
as §1

Another assay deals with CP192. The assay is described as above. The note with it: P. falciparum in erythrocytes, SYBR Green DNA, 72 h; series mostly up to 28.7 µM. An outline of the steps: as §1
A further assay has as its system CP194. The description is as above. The note with it: P. falciparum in erythrocytes, SYBR Green DNA, 72 h; series mostly up to 28.7 µM. An outline of the steps: as §1
The next assay has as its system CP201. Described as above. The note with it: P. falciparum in erythrocytes, SYBR Green DNA, 72 h; series mostly up to 28.7 µM. The method in brief: as §1
The subject of the next assay is CP203. Described as above. The note with it: P. falciparum in erythrocytes, SYBR Green DNA, 72 h; series mostly up to 28.7 µM. An outline of the steps: as §1
Another assay deals with CP211. Described as above. The note with it: P. falciparum in erythrocytes, SYBR Green DNA, 72 h; series mostly up to 28.7 µM. The method in brief: as §1
In another assay the test system is CP215. Described as above. The note with it: P. falciparum in erythrocytes, SYBR Green DNA, 72 h; series mostly up to 28.7 µM. The method in brief:
as §1

The next assay deals with CP237. The description is as above. The note with it: P. falciparum in erythrocytes, SYBR Green DNA, 72 h; series mostly up to 28.7 µM. The method in brief: as §1
The test system of another assay is 7G8. The description is as above. The note with it: P. falciparum in erythrocytes, SYBR Green DNA, 72 h; series mostly up to 28.7 µM. The method in brief:
as §1

The test system of a further assay is AA1029. Described as above. The note with it: P. falciparum in erythrocytes, SYBR Green DNA, 72 h; series mostly up to 28.7 µM. An outline of the steps:
as §1

The next assay deals with C2A. The description is as above. The following applies: P. falciparum in erythrocytes, SYBR Green DNA, 72 h; series mostly up to 28.7 µM. An outline of the steps:
as §1

The next assay relates to CP185. The description is as above. The note with it: P. falciparum in erythrocytes, SYBR Green DNA, 72 h; series mostly up to 28.7 µM. The method in brief:
as §1

The subject of another assay is ATS189. Described as above. The note with it: P. falciparum in erythrocytes, SYBR Green DNA, 72 h; series mostly up to 28.7 µM. An outline of the steps:
as §1

Another assay has as its system CP217. Described as above. The note with it: P. falciparum in erythrocytes, SYBR Green DNA, 72 h; series mostly up to 28.7 µM. The method in brief: as §1
Setting [2] is: at 28.7 µM (top of the series), parasite line A.
Setting [3] is: at 28.7 µM (top of the series), parasite line B.
[4] abbreviates: at 12.8 µM (top of the series), parasite line A.
[5] abbreviates: at 12.8 µM (top of the series), parasite line B.
Potency means the concentration at half of the fitted maximal effect.

On to `COc1cc2c(cc1OC)C(=O)C(CC1CCN(Cc3ccccc3)CC1)C2` (centres undefined), for which the results for the activity, negative = inhibition in [1] (setting [2]) and in assay [1] (setting [3]) were -29.4% and 5.51%, respectively. Moreover, the Potency entry in the assay on 3D7, in the assay with AS120, in the assay on ATS95, with CP192, with CP194 and in the assay on CP201 was “inactive” in each case. For the same compound, the Potency result in the assay on CP203, with CP211, with CP215 and in the assay on CP237 was “inactive” each time. Besides, the Potency in the assay on CP191 is 8.91 µM (active).

Turning to `CN(C(=O)CN(CCO)CC(=O)N(C)C(C)(C)Cc1ccccc1)C(C)(C)Cc1ccccc1`, the activity, negative = inhibition in [1] (setting [4]) is 4.12%; in assay [1] (setting [5]), -5.35%. Besides, the Potency result with 3D7, with AA1029, in the assay with ATS95, in the assay with C2A, in the assay with CP185 and with CP191 was “inactive” throughout. For the same compound, the Potency result with CP192, in the assay on CP201, with CP211 and with CP215 was “inactive” in each case. The Potency in the assay on 7G8 was 3.16 µM (active).

Turning to `c1ccc(CNCCNCc2ccccc2)cc1`, the values for the activity, negative = inhibition in assay [1] (setting [2]) and in assay [1] (setting [3]) were 2.06% and 5.37%, respectively. In addition, the Potency result with 3D7, in the assay on CP191, with CP192 and in the assay on CP201 was “inactive” throughout. Further, the Potency in the assay on 7G8 is 10 µM (active); in the assay with CP237, 3.16 µM (active).

With `CCOC(=O)COc1ccc2c(C)c(CCN(CC)CC)c(=O)oc2c1Cl`, the activity, negative = inhibition in [1] (setting [3]) is -29.4%. Further, in assay [1] (parasite line A), the Potency was 3.55 µM (active). Also, the Potency result in the assay on 3D7, with 7G8, in the assay with AA1029, with ATS189, with ATS95 and in the assay on CP185 was “inactive” each time. The Potency result in the assay with CP192, with CP194, in the assay with CP201, in the assay with CP211, in the assay with CP215 and in the assay with CP217 was “inactive” throughout. Also, the Potency result in the assay on CP237 was “inactive”.

On to `CCCCCCCCCCCCCCCCOP(=O)([O-])OCC[N+](C)(C)C`, for which the activity, negative = inhibition in assay [1] (setting [2]) is -1.43%; in assay [1] (setting [3]), 12.3%. Also, the Potency entry with 3D7, in the assay on AA1029, in the assay with AS120, in the assay with ATS189, with ATS95 and in the assay on C2A was “inactive” each time. The Potency entry in the assay on CP185, with CP191, in the assay on CP192, with CP194, in the assay with CP201 and in the assay on CP203 was “inactive” each time. Further, the Potency entry in the assay on CP211, with CP215, in the assay on CP217 and in the assay on CP237 was “inactive” throughout.

For `O=C1OCCN1/N=C/c1ccc([N+](=O)[O-])o1`, the Potency with 7G8 and in the assay on AA1029 was 10 µM (active) each time. Further, the Potency entry in the assay with C2A, with CP192 and with CP194 was “inactive” throughout.

Turning to `C[C@@H]1CN(CCCn2c3ccccc3c3ccccc32)C[C@H](C)N1`, the Potency in assay [1] (parasite line A) was 10 µM (active); in the assay on 7G8, 4.47 µM (active); in the assay with AA1029, 4.47 µM (active); in the assay with AS120, 12.6 µM (active); in the assay on C2A, 11.2 µM (active); in the assay on CP191, 7.08 µM (active). Moreover, the Potency in the assay with CP237 was 11.2 µM (active). Also, the Potency result in the assay with CP192 was “inactive”.

For `CCCCC(CC)CN=C(N)NC(N)=NCCCCCCN=C(N)NC(N)=NCC(CC)CCCC` (centres undefined), the Potency in [1] (parasite line A) was 1 µM (active); with 3D7, 1.58 µM (active); with 7G8, 0.316 µM (active); in the assay with AA1029 it was 1.41 µM (active); with AS120, 0.891 µM (active); in the assay with ATS189 it was 3.16 µM (active). Further, the Potency in the assay on ATS95 is 1.41 µM (active); in the assay on C2A, 2.24 µM (active); in the assay with CP185, 1.41 µM (active); in the assay with CP191 it was 1 µM (active); with CP192, 3.79 µM (active); in the assay on CP194, 1.51 µM (active). In addition, the Potency was 1.69 µM (active) in the assay with CP201; 1.51 µM (active) with CP211; 1.69 µM (active) with CP215; 3.16 µM (active) in the assay on CP217; 1.26 µM (active) with CP237.

Take `Oc1c(I)cc(I)c2cccnc12`: the Potency entry with C2A was “inactive”.

Turning to `CN=C(NC#N)Nc1ccc(C2=NNC(=O)CC2C)cc1` (centres undefined), the Potency result with CP192, in the assay with CP194, in the assay on CP201, with CP203, in the assay on CP211 and with CP215 was “inactive” in each case.

For `CC(C)NC[C@@H](O)COc1cccc2ccccc12`, in [1] (setting [2]), the activity, negative = inhibition is 4.7%. Moreover, the Potency result with 3D7, with C2A, with CP192, with CP201 and in the assay with CP211 was “inactive” throughout. Besides, the Potency with 7G8 is 5.62 µM (active); with AA1029, 11.2 µM (active); in the assay on AS120, 8.91 µM (active); with ATS189 it was 10 µM (active); in the assay with CP237, 5.01 µM (active).

Take `CCCCCCCCCCOCC(O)CN` (centres undefined): the activity, negative = inhibition in [1] (setting [2]) is -16.8%. In addition, the Potency entry in the assay with 3D7, with C2A, in the assay on CP191, with CP201 and with CP215 was “inactive” throughout. Moreover, in the assay with 7G8, the Potency is 12.6 µM (active).

Turning to `Cc1cccc(C)c1NC(=O)CN1CCN(CCCC(c2ccc(F)cc2)c2ccc(F)cc2)CC1`, the values for the activity, negative = inhibition in assay [1] (setting [4]) and in assay [1] (setting [5]) were -9.2% and -3.17%, respectively. Besides, the Potency in the assay with 7G8 is 4.47 µM (active); in the assay with AS120, 3.98 µM (active). The Potency result in the assay on C2A, with CP185, in the assay on CP191, in the assay with CP192, in the assay with CP201 and with CP211 was “inactive” throughout. The Potency entry in the assay with CP215 was “inactive”.

On to `C[C@@H]1C(=O)NC2=Nc3cccc(Cl)c3CN21`, for which the activity, negative = inhibition in [1] (setting [3]) was -2.54%. Besides, the Potency result in the assay with 3D7, in the assay on 7G8, with AA1029, in the assay on AS120, in the assay on ATS189 and in the assay with ATS95 was “inactive” in each case. Further, the Potency entry in the assay on C2A, in the assay on CP185, with CP191, with CP192, in the assay with CP194 and with CP201 was “inactive” in each case. Further, the Potency result with CP211, in the assay on CP215, in the assay with CP217 and in the assay on CP237 was “inactive” throughout.

As to `CCN(CC)CCOc1ccc(C(O)(Cc2ccc(Cl)cc2)c2ccc(C)cc2)cc1` (centres undefined), the Potency with 7G8 was 5.01 µM (active); in the assay with AA1029 it was 11.2 µM (active); in the assay on ATS189, 11.2 µM (active); with CP215 it was 13.5 µM (active); in the assay on CP237, 7.94 µM (active).

As to `CCOc1ccc(Cc2nccc3cc(OCC)c(OCC)cc23)cc1OCC`, the activity, negative = inhibition in [1] (setting [5]) was -21.6%. The Potency entry with 7G8, in the assay with AA1029, in the assay on AS120, in the assay on ATS189, in the assay with ATS95 and in the assay with C2A was “inactive” throughout. The Potency entry in the assay on CP185, in the assay on CP192 and in the assay on CP203 was “inactive” each time.

As for `CNCCC=C1c2ccccc2CCc2ccccc21`, in assay [1] (setting [2]), the activity, negative = inhibition was -6.28%. Besides, in the assay on 3D7, the Potency entry was “inactive”. For the same compound, the Potency in the assay on 7G8 is 11.2 µM (active); in the assay on AA1029, 4.47 µM (active); in the assay on ATS95 it was 5.62 µM (active).

On to `CCCCCCCCCCCCCCCC[N+](C)(C)CCN(Cc1ccc(OC)cc1)c1ncccn1`, for which the activity, negative = inhibition in assay [1] (setting [4]) is -28.5%. The Potency result in the assay with ATS189, in the assay on CP192, in the assay with CP194, with CP201, in the assay with CP203 and with CP211 was “inactive” each time. In the assay with CP215, the Potency entry is “inactive”. In the assay on CP191, the Potency is 0.794 µM (active).

The record behind these values is PubChem BioAssay (NCATS).
